Reference: PubChem BioAssay
Activity calls are given as the source filed them. The rule behind the calls is not given here.

The compounds below were run against Pantothenate synthetase (Mycobacterium tuberculosis (strain ATCC 25618 / H37Rv)) (UniProt P9WIL5) (assay: Recombinant Mtb pantothenate synthetase (PanC) inhibitors, coupled enzyme, confirmatory (AID 375;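 note: 0% = full reaction with vehicle and 100% = no enzyme background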)). Conditions: coupled enzyme assay; at 10 µM, active compounds read high.
Sequence of Pantothenate synthetase (Mycobacterium tuberculosis (strain ATCC 25618 / H37Rv)) (P9WIL5 whole entry, looked up): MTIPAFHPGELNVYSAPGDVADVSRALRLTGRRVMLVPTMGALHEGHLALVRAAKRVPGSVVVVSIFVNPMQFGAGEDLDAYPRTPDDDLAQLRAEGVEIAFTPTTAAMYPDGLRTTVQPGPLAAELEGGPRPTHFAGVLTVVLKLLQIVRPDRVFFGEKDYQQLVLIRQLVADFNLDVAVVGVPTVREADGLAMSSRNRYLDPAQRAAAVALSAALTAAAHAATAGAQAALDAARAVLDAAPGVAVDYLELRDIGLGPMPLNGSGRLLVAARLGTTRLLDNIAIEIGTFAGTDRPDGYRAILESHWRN
In the case of `O=C(Nc1ccccc1C(=O)N1CCOCC1)C1CCC(=O)N1C1CCCC1` (configuration not stated), the inhibition is reported as 1% (inactive).
`CC1Cc2nc(SCC(N)=O)n(Cc3ccccc3)c(=O)c2S1` (configuration not stated) was tested, and the inhibition was 0% (inactive).
`O=C(COc1nnc2ccccn12)N1CCN(S(=O)(=O)c2ccccc2)CC1` was tested, and the inhibition was 1% (inactive).
For `CSCCC(NC(=O)c1occc1C)C(=O)O` (configuration not stated), the inhibition was 0% (inactive).
For `Cc1ccc(N(CC2=NCCN2)c2cccc(O)c2)cc1`, the inhibition was 1% (inactive).
`Cc1ccc(N(C(=O)c2ccncc2)C2C=CS(=O)(=O)C2)cc1` (configuration not stated) was tested, and the inhibition was 5% (inactive).
With `C=CCOc1ccccc1/C=c1\sc2nc(=O)c(C)nn2c1=O` the inhibition was 0% (inactive).
